FBA Mtb inh = inhibitors of M. tuberculosis fructose-bisphosphate aldolase; P9WQA3; purified M. tuberculosis FBA, fluorescence read-out; inhibition, % at 1 µM; actives 2.3% (n = 360,000); AID 588726; in the data active = inhibition above about 27%;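 also: 0% = vehicle and 100% = reference inhibitor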
Target sequence (P9WQA3 whole entry, looked up): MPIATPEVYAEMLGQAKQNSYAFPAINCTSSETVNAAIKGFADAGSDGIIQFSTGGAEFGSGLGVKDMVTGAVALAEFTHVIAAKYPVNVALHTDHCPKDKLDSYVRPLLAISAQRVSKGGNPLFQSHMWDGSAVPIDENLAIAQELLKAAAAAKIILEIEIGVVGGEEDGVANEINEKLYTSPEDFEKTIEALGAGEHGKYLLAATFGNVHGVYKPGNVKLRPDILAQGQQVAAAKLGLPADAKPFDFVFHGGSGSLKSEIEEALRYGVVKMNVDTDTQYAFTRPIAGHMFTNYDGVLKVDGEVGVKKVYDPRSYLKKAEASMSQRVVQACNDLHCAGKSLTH
Bead autofluor = flagged as autofluorescent in microsphere protease counterscreen; actives 3.1% (n = 360,000); AID 624483; compound autofluorescence counterscreen, microsphere flow cytometry; active compounds read high; fluorescence intensity (concentration not given with the values); in the data active = fluorescence intensity above about 16000; inconclusive = no clear call, values can overlap the other calls
BoNT-F LC inh = BoNT F light chain protease inhibition; Multiplex microsphere protease cleavage assay, flow cytometry; inhibition, % at 10 µM; actives 0.22% (n = 360,000); AID 588497; in the data active = inhibition above about 35%, passing the limit was not always enough; inconclusive = no clear call, values can overlap the other calls; also: plate controls were buffer without enzyme for full effect and enzyme alone for no effect
Anthrax LF inh2 = anthrax lethal factor protease inhibition | inhibition, % at 10 µM | multiplex microsphere protease cleavage assay, LF | actives 0.12% (n = 360,000); also: plate controls were buffer without enzyme for full effect and enzyme alone for no effect
BoNT-A LC inh2 = blocks Botulinum neurotoxin A light chain protease | multiplex microsphere protease substrate cleavage, flow cytometry | inhibition, % at 10 µM | actives 0.17% (n = 360,000) | AID 588499; also: plate controls were buffer without enzyme for full effect and enzyme alone for no effect
GDH-TPI counter = inhibits GDH-TPI coupling enzymes, artifact for Mtb FBA screen; actives 1.2% (n = 360,000); inhibition, % at 4.8 µM; GDH-TPI coupled enzyme counterscreen, NADH absorbance; in the data active = inhibition above about 30%;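 also: 0% = DMSO wells and 100% = wells lacking the enzyme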
The depositor's hits bear a star; ? = inconclusive; nt = no result shown; + = active, no number. Hits are enriched below; roughly 6.7% of the tested compounds scored in any of these assays. Rule as the data show it, unless noted: active = inhibition above about 30%; inconclusive = no clear call, values can overlap the other calls; inactive = below that.

SMILES	FBA Mtb inh	Bead autofluor	BoNT-F LC inh	Anthrax LF inh2	BoNT-A LC inh2	GDH-TPI counter
CC1(C)OC(=O)C(=CNCCc2ccc(O)cc2)C(=O)O1	-1.5	4309	-3.7	8.0	-0.6	-1.9
CC(C)C1=C2OC(N)=C(C#N)C(C#N)=C2C(C)CC1 (stereo not drawn)	16.1	22045*	-7.2	0.0	-4.6	-1.4
O=C(NCC(c1ccco1)N1CCCC1)c1cc2cc(Cl)ccc2o1 (stereo not drawn)	1.6	?	2.7	-4.0	6.2	-0.3
CSc1ccccc1C(=O)NC1CCCCCC1	0.6	20204*	1.1	0.7	1.3	-3.1
Cc1cc(=O)oc2cc(OCC(=O)OCC(=O)NC(=O)NC(C)C)ccc12	9.3	4193	1.2	3.1	0.6	-5.4
Clc1ccc(Oc2cnc3ccccc3n2)cc1	-0.4	24944*	-3.8	-2.7	-2.2	9.5
O=C(Nc1ccc(F)cc1)N1CCOCC1	-2.2	19165*	3.5	-0.4	?	-11.2
CCOc1ccc(NC(=O)c2ccc(F)c(S(=O)(=O)N3CCCC3)c2)cc1	-1.5	4527	-14.1	-11.0	-1.3	12.5
CC1=C(C(=O)OC(C)C)C(c2cccs2)N2C(=O)CCSC2=N1 (stereo not drawn)	0.8	25343*	-7.7	-1.9	-4.6	-5.5
CC(C)N(C(=O)NC(=O)Nc1ccccn1)S(C)(=O)=O	2.1	2456	-6.2	0.6	-0.8	3.8
CC1CCCCC1n1c(=S)[nH]c2ccccc2c1=O (stereo not drawn)	0.3	23138*	-2.5	-12.6	-2.4	-3.8
CC(/C=C/c1ccco1)=N\NC(=O)c1cccc(Cl)c1	1.5	2536	-9.5	-1.1	-0.2	31.9*
COc1ccc2cc3cc(C(=O)NCc4ccco4)oc3nc2c1	140.3*	4386	-2.4	-0.1	0.2	20.2
N#Cc1ccc2ccn(CC(=O)NC3CCCCC3)c2c1	9.6	16380*	0.4	-3.5	0.6	2.5
O=C(C1CCCN(S(=O)(=O)Cc2ccccc2)C1)N1CCC(Cc2ccccc2)CC1 (stereo not drawn)	1.8	21341*	4.5	-1.8	3.9	2.1
Cc1ccc(-c2nc3ccc(Cl)cn3c2CC2CCCCC2)cc1	7.6	4543	?	?	?	nt
CCOc1cc(/C=C(\C#N)c2[nH]nc(N)c2C#N)ccc1O	0.5	23984*	-5.3	0.5	-1.8	14.6
CC(C)c1nnc(NC(=O)CSc2ccccc2)s1	-0.4	2724	-6.1	-2.0	-0.5	0.8
Cc1cccn2c(=O)c(/C=C(\C#N)C(=O)NC3CCS(=O)(=O)C3)c(N3CCC(C(N)=O)CC3)nc12 (stereo not drawn)	191.6*	2425	1.2	-1.2	0.6	0.0
COc1cc(Cn2c3ccc(NC(=O)CC(C)C(F)(F)F)cc3c(=O)n2C)ccc1F (stereo not drawn)	174.3*	3365	0.8	-1.0	0.6	4.4
COc1ccc(OC)c2sc(N(CCN(C)C)C(=O)/C=C/c3cccs3)nc12	3.9	5978	-0.2	-3.4	-3.0	33.0*
FC(F)(F)c1ccccc1Cc1c(-c2cccc(Br)c2)nc2c3ccccc3ccn12	2.1	7698	-2.6	1.5	0.8	nt
CCn1c(SCC(=O)Nc2ccc(C(C)=O)cc2)nc2nc3c(cc2c1=O)CCCC3	-1.4	23239*	1.1	-4.8	?	10.6
Cc1cccc(-n2c(SCc3cc(=O)n4ccsc4n3)nc3ccccc3c2=O)c1	-3.1	2460	-15.2	-0.9	0.1	1.0
CCS(=O)(=O)N1CCCC(c2nc(-c3cccc(OC)c3)no2)C1 (stereo not drawn)	-1.3	23563*	0.3	-1.6	-0.8	6.8
SMILES	FBA Mtb inh	Bead autofluor	BoNT-F LC inh	Anthrax LF inh2	BoNT-A LC inh2	GDH-TPI counter
O=C(NCC1CCCO1)c1ccc(CS(=O)(=O)c2ccc(Cl)cc2)o1 (stereo not drawn)	2.6	22230*	-1.2	-8.9	0.6	-2.1
Cc1cc(=O)oc2c(CN3CCCCC3)c(O)ccc12	nt	3230	-3.3	-4.5	0.1	16.4
O=C1NC(=Nc2ccccc2Cl)S/C1=C\c1cccc([N+](=O)[O-])c1O	-10.2	nt	nt	nt	nt	35.7*
COc1ccc(C2Nc3ccccc3C(=O)N2c2ccccc2)cc1CSc1ccccn1 (stereo not drawn)	12.1	2066	-13.9	-5.1	-0.5	8.9
O=C(CSc1nc2ccccc2c(=O)n1NC(=O)c1ccccc1)c1ccccc1	1.1	22548*	1.3	-5.2	-0.4	1.0
COc1cc(CN2C(=O)NC(=O)C3(Cc4cc(C)ccc4N(C)C3)C2=O)cc(OC)c1 (stereo not drawn)	0.6	22009*	-1.8	-1.9	-0.5	1.2
CN(C)c1ccc(C(=O)Nc2nc3c(s2)CCCC3)cc1	2.0	5428	-12.5	-6.0	-1.3	37.4*
COc1ccc(C(=O)SC2=NCCS2)cc1OC	-0.5	?	?	?	?	9.1
Cc1ccc(CNC(=O)CN(C)S(=O)(=O)c2ccc(F)cc2)cc1	1.1	3974	-9.0	5.2	0.7	0.4
CN1CCN(S(=O)(=O)Cc2ccc(Cl)cc2)CC1	0.8	3510	35.6*	?	5.1	-10.0
Cc1ccc(S(=O)(=O)NCCN2CCNC2=O)cc1	-16.4	nt	nt	nt	nt	5.4
COc1ccc(Nc2sc(C(=O)c3ccc(Cl)cc3)c(N)c2C(=O)Nc2ccccc2OC)cc1	-2.5	22771*	-7.2	-2.9	-1.8	19.4
Cc1cccn2c(=O)c(/C=C(\C#N)S(=O)(=O)c3ccccc3)c(N3CCC(C(N)=O)CC3)nc12	-6.5	18714*	5.9	1.0	4.6	-3.8
COc1cccc(C(c2c(O)nc(SC)n(C)c2=O)c2c(O)nc(SC)n(C)c2=O)c1	-0.4	21226*	4.3	-4.0	2.2	-1.3
COc1ccccc1NS(=O)(=O)c1cccc(C(=O)N2CCN(C/C=C/c3ccccc3)CC2)c1	0.1	5875	2.3	0.2	-0.1	3.0
CCOC(=O)c1cc2c(=O)n3ccccc3nc2n(CC2CCCO2)c1=NC(=O)/C=C/c1ccccc1 (stereo not drawn)	+	3223	-0.5	8.3	2.3	25.6
Cc1ccc(NC(=O)Cn2cnc3cc([N+](=O)[O-])ccc3c2=O)c(Cl)c1	4.3	7232	-8.4	-2.5	-1.2	6.6
CCOC(=O)CCS(=O)(=O)c1nc(-c2ccccc2)cc(C(F)(F)F)n1	-0.6	2373	-0.4	-1.5	-1.0	3.8
CC1(C)NC(=O)N(CC(O)COc2ccc(-c3ccc(C#N)cc3)cc2)C1=O (stereo not drawn)	68.7*	19940*	5.9	-8.8	?	-1.0
CC1Cc2ccccc2N1Cc1nc2cc(Cl)ccc2c(=O)[nH]1 (stereo not drawn)	-0.4	3046	-1.7	-2.9	0.2	5.1
COc1ccc(COC(=O)C2=C(C)NC(=O)NC2c2ccc(O)cc2)cc1 (stereo not drawn)	2.7	nt	nt	nt	nt	4.6
O=C(CCS(=O)(=O)c1ccc(Cl)cc1)Nc1nc(-c2ccncc2)cs1	-0.9	6307	-5.3	0.6	-0.2	-8.6
O=C1CC(SCCc2nc3ccccc3[nH]2)C(=O)N1c1ccc(F)cc1 (stereo not drawn)	2.2	7967	-0.4	3.6	-0.1	13.2
CCOc1cc(NC(=O)c2ccco2)c(OCC)cc1NC(=O)Cc1ccc(OC)c(OC)c1	-1.1	20919*	5.1	-10.2	2.7	8.7
